# GALR2 agonist – GALR2 receptor agonists, primary screen, cell-based; GALR2-expressing cells, agonist activation read-out; Galanin receptor type 2 (Homo sapiens), O43603; 0.48% of 140,000 active; activation, % (test concentration not listed); in the data active = activation above about 5%, passing the limit was not always enough;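 also: 0% = vehicle buffer wells and 100% = reference agonist at full effect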
# DAT uptake mod – changed hDAT dopamine uptake under cocaine IC80, either direction, primary screen, cocaine antagonist project, cell-based, LLC-PK1 hDAT, [14C]-dopamine uptake, MLSMR | Sodium-dependent dopamine transporter (Homo sapiens), Q01959 | LLC-PK1 hDAT cells, [14C]-dopamine uptake with cocaine IC80; actives deviate in either direction | B-score at 10 µM | 1.3% of 110,000 active | AID 449768, 2010;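 active = Z score or B-score, a plate-position-corrected score, falls beyond the plate's 99.7% confidence bounds, in either direction; inactive = both scores lie inside the 99.7% bounds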;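 also: scored against the spread of the other compound wells on the same plate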
# GALR2 antag – GALR2 antagonists in receptor-expressing cells, primary screen | AID 828, 2007 | inhibition, % at 4 µM | antagonist mode | Galanin receptor type 2 (Homo sapiens), O43603 | 0.39% of 140,000 active; in the data active = inhibition above about 27%;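 also: cells stimulated with galanin 1-16 at roughly its EC80; 0% = agonist challenge control and 100% = basal control without agonist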
# S1P2 antag – human S1P2 receptor antagonists, primary screen, cell-based | Sphingosine 1-phosphate receptor 2 (Homo sapiens), O95136 | cell-based S1P2 antagonist assay, inhibition at 5 uM | inhibition, % at 5 µM | 0.21% of 97,000 active | AID 736, 2007; in the data active = inhibition above about 45%;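 also: CRE beta-lactamase reporter cells expressing human S1P2 stimulated with S1P; 0% = agonist at EC80 alone and 100% = agonist plus reference antagonist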
# Target sequence (O95136 whole entry, looked up): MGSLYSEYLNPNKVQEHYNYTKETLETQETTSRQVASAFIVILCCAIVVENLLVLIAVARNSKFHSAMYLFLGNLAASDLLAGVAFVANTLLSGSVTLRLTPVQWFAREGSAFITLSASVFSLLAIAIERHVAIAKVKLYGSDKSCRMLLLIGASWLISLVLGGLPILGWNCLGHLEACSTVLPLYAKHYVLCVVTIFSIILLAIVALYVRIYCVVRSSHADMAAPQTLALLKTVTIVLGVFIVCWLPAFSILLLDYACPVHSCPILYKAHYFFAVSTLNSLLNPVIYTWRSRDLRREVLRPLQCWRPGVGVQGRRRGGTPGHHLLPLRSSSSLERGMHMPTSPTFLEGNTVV
# S1P2 ag – S1P2 receptor agonists, primary screen, cell-based. Sphingosine 1-phosphate receptor 2 (Homo sapiens), O95136. S1P2-expressing cell line, agonist reporter read-out. activation, % at 4.5 µM. 0.46% of 97,000 active; in the data active = activation above about 16%;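 also: 0% = vehicle low control and 100% = maximal reference agonist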
# An asterisk follows results filed as active; . = no result given. Sampled rows, rich in hits. Any-hit rate of the full collection: about 2.1%.
SMILES,GALR2 agonist,DAT uptake mod,GALR2 antag,S1P2 antag,S1P2 ag
COc1cc2c(cc1NC(=O)CCCN1C(=O)CCC1=O)oc1ccccc12,-1.6,2.73*,-5.2,3.1,-4.0
CN(C)c1ccc(/C=C/c2cc[n+](C)cc2)cc1,-1.7,-3.71*,5.2,3.9,-2.1
O=C(OCC(=O)N1CCN(C(=O)c2ccco2)CC1)c1cn(-c2ccccc2)nc1-c1ccccc1,-4.1,4.38*,-2.2,10.8,-12.2
Cc1cc(NS(=O)(=O)c2ccc(NC(=S)NC(=O)c3ccc(Br)cc3)cc2)no1,-0.5,.,-14.3,.,.
CCc1cc(=O)oc2cc(OCC(=O)O)c(Cl)cc12,-1.3,-0.0761,-5.5,-6.8,20.9*
Cc1cccc(Cn2c(C(=O)OC(C)C)cc3c2ccn3C)c1,-3.6,0.214,4.7,-6.8,-4.5
COC(=O)c1sccc1NC(=O)c1ccc(OC)c(OC)c1,0.5,-0.801,-10.6,-32.0,0.1
CC1(C)CC(=O)C2=C(C1)OC(N)=C(C#N)C21CCC2(CC1)OCCO2,-1.8,23*,-5.8,-7.5,-4.6
CCCCSc1ccc2nc(-c3ccc(C#N)cc3)cn2c1,-1.1,2.45*,-11.5,12.8,-4.6
COCCn1c(SCc2nc3ccccc3s2)nc2ccccc21,-2.9,0.184,11.0,8.9,1.1
Cc1c(CNC(=O)c2cnn3c2NC(c2ccc(Br)cc2)CC3C(F)(F)F)cnn1C (configuration not stated),3.8,3.13*,-1.8,21.7,-1.5
COc1cc(S(=O)(=O)N2CCN=C2c2ccccc2)ccc1F,-2.2,-0.349,2.4,2.4,26.6*
COc1cc2c(cc1OC)CC(=O)N(C)CC2,-1.7,.,-2.4,.,.
CCCN(CC(=O)Nc1cc(Cl)cc(Cl)c1)CC(=O)Nc1ccc(F)c(F)c1F,-1.2,.,11.0,.,.
COc1ccc(-c2[nH]c(-c3ccccc3)nc2SCC(=O)NC2CCCC2)cc1,-0.9,4.71*,11.0,.,.
COc1cc2c(cc1OC)C1=C(C#N)CC/C(=N\S(=O)(=O)c3ccccc3)N1CC2,-0.7,-0.449,-4.0,-51.1,49.2*
O=Nc1c(O)n(Cc2ccc(Cl)c(Cl)c2)c2ccccc12,-7.2,-0.0913,14.7,-29.5,-2.1
O=C(CSCc1cccc(Cl)c1)N/N=C/c1ccc(OCC(=O)N2CCCCC2)cc1,-0.4,1.53,-9.3,-0.6,-7.3
O=c1ccn(-c2cccc(C(F)(F)F)c2)nc1-c1ccn(-c2cccc(Cl)c2)n1,-0.9,-0.122,-2.5,-23.8,28.2*
C/C(N)=C(/C#N)C(=O)CSc1nc2ccccc2c(=O)n1CCCOC(C)C,5.6*,.,-7.2,.,.
Cc1ccccc1NC(=O)c1ccc(CN2CCC(Cc3ccccc3)CC2)cc1,-0.4,-3.73*,6.3,4.9,-7.7
Cc1ccc(N=Nc2c(N)[nH]n3c(=O)cc(-c4ccccc4)nc23)cc1,-0.7,1.64*,2.3,-7.0,-3.0
Cc1cc(C)n2nc(CC(=O)NCc3ccccc3Cl)nc2n1,0.1,.,2.0,.,.
O=c1oc2cc(O)ccc2c2oc3cc(O)ccc3c12,0.1,-1.25,12.5,.,.
COC(=O)c1ccc(COc2ccccc2/C=N/NS(=O)(=O)c2ccccc2)cc1,-1.6,0.973,-7.6,1.7,-7.8
SMILES,GALR2 agonist,DAT uptake mod,GALR2 antag,S1P2 antag,S1P2 ag
CCNc1nc(NC(C)C)nc(OCCOC(=O)Nc2ccccc2)n1,-0.8,3.64*,1.0,-20.7,-2.5
c1ccc2c(CSCCc3ccncc3)cccc2c1,-0.6,0.0597,4.1,3.5,-1.9
Cc1cc(-n2c(=O)c(C#N)cc3c(=O)n4ccccc4nc32)no1,30.6*,0.119,-37.2,.,.
O=C(Nc1ccc(S(=O)(=O)N2CCCCC2)cc1)c1ccc(CN2CCc3ccccc3C2)cc1,-0.8,-0.0423,18.9,52.2*,-3.9
Cc1cc(C)n(CC(=O)N/N=C/c2cccc([N+](=O)[O-])c2)n1,-1.8,.,-8.9,.,.
Cc1ccc2cc(CN(Cc3ccc(F)cc3)Cc3nnnn3C3CCCC3)c(=O)[nH]c2c1,-0.5,0.898,-9.3,19.9,-9.4

# Screens deposited in PubChem by several laboratories.
